This passage reports activity change results from PubChem BioAssay AID651550 (National Center for Advancing Translational Sciences (NCATS), 2012).

Among all 360,000 compounds or so, about 1,100 (0.31%) were called active. Shown is part of a subset that was picked to be rich in actives. Unmarked numbers belong to inactive results. Cut-off read from the data, not from the text of the source: active = activity change below about -80%; inconclusive = mostly about -51% to -80%; inactive = weaker than that.
% is set by controls: 0 for no effect and ±100 for the full control effect.

The assay concerns the target RAC-alpha serine/threonine-protein kinase (Homo sapiens) (UniProt P31749). Description: HTS Assay for Inhibitors of Akt Phophorylation: Primary Screen. To be noted: Neuro2A IGF-stimulated pAkt S473 HTRF, 20 min; at 50 µM, active compounds read low. The source says: The serine/threonine protein kinase Akt (protein kinase B) regulates various cellular processes, including cell survival, growth, proliferation, migration and differentiation. It has been well established that Akt is activated through two essential steps involving membrane translocation and phosphorylation. Cytosolic Akt is recruited to the plasma membrane via the interaction between the PH domain and membrane PIP3 produced by phosphoinositide-3 kinase (PI3K) upon growth factor receptor stimulation. The membrane-Akt interaction results in conformational changes of Akt, enabling its activation through phosphorylation at T308 in the kinase domain and at S473 in the C-terminal hydrophobic motif by PDK1 and mTOR-rictor complex (mTORC2), respectively. […] These findings indicate that S473 phosphorylation, as an important modulator of Akt activation, may be a valuable drug target for cell growth, survival, proliferation and differentiation. These inhibitors also may have significant therapeutic potential with fewer side effects, especially for the conditions involving hyperactive Akt signaling, such as cancer and Alzheimer's disease.
To this end, a miniaturized assay was developed to be screened against the Molecular Libraries Small Molecule Repository (MLSMR).
NIH Chemical Genomics Center [NCGC]
NIH Molecular Libraries Probe Centers Network [MLPCN]
Assay Submitter (PI): Hee-Yong Kim, National Institute on Alcohol Abuse and Alcoholism
3 uL of Neuro2A cell suspension in DMEM containing 0.5% FBS and […] antibiotics mix was plated in a white solid bottom tissue culture-treated 1536-well plate (Greiner Bio-One, Monroe, NC) at 4,500 cells per well and incubated overnight at 37 deg C. 23 nL/well of compound solutions in DMSO was added with Pintool transfer (Kalypsis, San Diego, CA) at single […] final concentration. Then, the cells were stimulated with 1.5 uL of IGF (6 nM final concentration) and incubated at 37 deg C for 20 min. The reaction was terminated by the addition of 1.5 uL blocking reagent mixed with lysis buffer (1:25 correspondingly) provided with HTRF(R) Phospho Akt (Ser473) kit (Cisbio US, Bedford, MA), with following incubation for 50 min at ambient temperature. The detection HTRF conjugates from the kit were prepared according to the protocol, pre-mixed 1:1 prior to dispensing, and 2 uL/well was added with BioRAPTR FRD dispenser (Beckman Coulter). The assay plates were incubated for 24 hours at ambient temperature, and the HTRF fluorescence was measured using Envision plate reader (PerkinElmer) with excitation at 330nm, emission at 615nm (Eu(3)-Cryptate donor signal) and 665nm (d2 acceptor signal). The ratio of […] was calculated for each well.
(Time-resolved FRET reads energy transfer from a long-lived donor to a nearby acceptor.)
In the case of `CCCc1nnc(NC(=O)CCC(=O)N2CCN(S(=O)(=O)c3ccc(OC)cc3)CC2)s1`, the activity change entry was “inactive”.
On to `CC1CC(C)CN(CCCNC(=O)c2csc3c2CCCCC3)C1` (stereo not given), for which the activity change entry was “inactive”.
For the molecule `Cc1cccc(C(=O)Nc2ccc(C(=O)/C=C/c3cccs3)cc2)c1`, the activity change was -121% (active).
The result for `Cc1[nH]c2ccccc2c1C(=O)c1cc([C@H](NC(=O)OC(C)(C)C)C(C)C)sc1N` reads “inactive”; that for `COC(=O)[C@@]12C[C@@H](CC(=O)NCCCCc3ccccc3)C(=O)N(CCc3ccc(OC)c(OC)c3)C1=CCC(C)(C)C2`, “inactive”; that for `COc1ccc(C(=O)C(OP(=O)(OC)OC)c2ccccc2OC)cc1` (stereo not given), “inactive”.
For the molecule `COc1ccc(N2c3ccccc3CN(Cc3ccccc3)[C@@H](C)[C@H]2Cc2ccc(-c3ccccc3)cc2)cc1`, the activity change result was “inactive”.
Regarding `Cc1cc(OCCOc2cccc3cccnc23)c(C)cc1Cl`, the activity change result was “inactive”.
To `CC(C)c1cc(Cn2c3ccccc3c(=O)n2C(C)Cn2cc(C3CC3)nn2)on1` (stereo not given) belongs “inactive”.
To `CSc1ccccc1-c1nnc(-c2ccc(Cl)cc2)o1` belongs -0.409%; to `CCc1nc2sc3c(Cl)ncnc3c2c2c1CCCC2`, “inactive”.
The result for `Cc1cccc(NC(=O)C2CCCN(C(=O)Nc3ccc(F)cc3)C2)c1C` (stereo not given) reads “inactive”.
Turning to `COC(=O)[C@@]12C[C@@H](CC(=O)N3CCCCC3)C(=O)N(Cc3ccc4c(c3)OCO4)C1=CCC(C)(C)C2`, the activity change entry is “inactive”.
To `CC1(C(=O)NCc2ccccc2)CSCC(=O)N1CCCN1CCOCC1` (stereo not given) belongs “inactive”; to `CC(=O)NS(=O)(=O)c1ccc(NC(=O)/C=C/c2ccccc2Cl)cc1`, “inactive”; to `Cc1cc(=O)n2nc(N3CCC(C(=O)Nc4c(F)c(F)c(F)c(F)c4F)CC3)sc2n1`, “inactive”.
As for `CCC(C)CN1C(=O)CN(S(C)(=O)=O)CC1(C)C(=O)Nc1ccc2c(c1)OCCO2` (stereo not given), the activity change entry was “inactive”.
The result for `CCOc1ccc2c(c1)cc(CN(C(=O)CC)C1CCCCC1)c1nnnn12` reads 1.69%; that for `CSc1ccc(-c2c(C#N)c(N)nc3c2c(C)nn3-c2ccccc2)cc1`, -83.6% (active).
To `CCN1C(=O)/C(=C\N2CCOCC2)SC1=S` belongs “inactive”.
With `C=CCNc1nnc(C)c2ccccc12`, the activity change was -110% (active).
With `CCOC(=O)[C@]12CCCC=C1N(CCC1=CCCCC1)C(=O)[C@H](CC(=O)NCCCOC)C2`, the activity change entry was “inactive”.
In the case of `Cc1onc(-c2ccccc2)c1C(=O)N=C(N)c1ccc(Cl)cc1`, the activity change result is “inactive”.
For the molecule `CN1OC[C@@H]2CN[C@H](c3ccc(-c4ccccc4)cc3)C[C@@H]21`, the activity change entry is “inactive”.
Take `Cc1cccc(OCc2nnc(SCc3nc4cc(C(F)(F)F)ccc4c(=O)[nH]3)o2)c1`: the activity change is -3.13%.
Regarding `COCc1cc(C)nc(SCC(=O)Nc2cccc(C)c2)c1C#N`, the activity change entry was “inactive”.
To `Cc1nonc1NC(=O)CSc1nc2ccccc2cc1C#N` belongs “inactive”.
Take `C=CCC1(C(=O)N(C)Cc2ccccc2)CCN(C(=O)OC(C)(C)C)CC1`: the activity change entry was “inactive”.
With `O=C1C(=O)N(CCN2CCOCC2)C(c2cccc(Cl)c2)/C1=C(/O)c1ccc2c(c1)OCO2` (stereo not given), the activity change result was “inactive”.
In the case of `O=C(COC(=O)Cc1ccc(Cl)cc1Cl)NCc1ccco1`, the activity change entry was “inactive”.
`Cc1ccc(F)cc1NC(=O)Cc1nn(C)c(=O)c2ccccc12`: the activity change was -106% (active).
The result for `O=C(NC(=O)c1ccc(Cl)c(Cl)c1)OC1CCS(=O)(=O)C1` (stereo not given) reads “inactive”; that for `COc1ccccc1P(=O)(c1ccccc1)c1ccccc1NC(C)=O` (stereo not given), “inactive”; that for `CCOC(=O)C=Cc1ccc(C(=O)OCC)[nH]1`, “inactive”.
To `O=C(COC(=O)c1cc2c(s1)CCCC2)NCc1ccccc1Cl` belongs “inactive”; to `NNC(=O)CSc1nnc(-c2ccccc2)n1-c1ccccc1`, “inactive”.
As for `O=C1C=C(c2ccc(Cl)cc2)C(=O)N1Nc1ccccc1`, the activity change is -112% (active).
With `O=C(O)Cc1csc(-c2cccc(Oc3ccccc3)c2)n1`, the activity change result was “inactive”.
For `Cc1cccc(C)c1NC(=O)CCS(=O)(=O)c1cccc2nsnc12`, the activity change was -101% (active).
As to `CC(NC(=O)C(=O)Nc1nccs1)c1ccccc1` (stereo not given), the activity change entry is “inactive”.
In the case of `CC(C)(C)n1c(=O)[nH]c2c(c1=O)CCC2`, the activity change is -114% (active).
As to `O=C(c1ccc2c(c1)C(=O)N(c1ccc(Cl)cc1)C2=O)N1CCN(c2ccccn2)CC1`, the activity change is -121% (active).
To `c1ccc(COc2nsnc2N2CCOCC2)cc1` belongs “inactive”.
To `S=C(NCCC1=CCCCC1)Nc1ccccc1` belongs -117% (active); to `CCOC(=O)[C@]12CCCC=C1N(CCC1=CCCCC1)C(=O)[C@H](CC(=O)N1CCSCC1)C2`, “inactive”.
The result for `COc1ccc(-n2ncc3c(N4CCc5ccccc54)ncnc32)cc1` reads -95.4% (active); that for `OCCC#Cc1ccc(N2C(c3ccsc3)=Cc3ccc(F)cc3C2c2c[nH]c3ccccc23)cc1` (stereo not given), “inactive”.
Consider `O=C(O)CCN1C(=O)CC2(CCCCC2)C1=O`, for which the activity change is -117% (active).
To `N#Cc1nc(Cc2ccccc2)oc1NCCc1ccccc1` belongs -105% (active); to `O=C(Nc1ncc2c(n1)CC(c1ccco1)CC2=O)c1ccc(Cl)cc1` (stereo not given), “inactive”.
